This note sets out measurements from PubChem BioAssay.

Activity calls are given as the source filed them.

In assay [1] the test system is Human papillomavirus type 1a protein E7 (residues 44-93). Nature of the assay: HPV1a E7 fragment binders on microarrays, primary screen, biochemical, small-molecule microarray, residues 44-93, 635 nm fluorescence (AID 1108).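 Note: E7 fragment applied at 1 µg/mL in TBST for 1 h at 4 C; score combines spot fluorescence with its signal to noise ratio.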 Particulars: small-molecule microarray binding, fluorescence 635 nm; higher = more signal.
A short description of assay [2]: modulators of HCV replicon luciferase signal, primary screen, HCV replication inhibitor project, Huh7 cells, luciferase reporter (AID 1109).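 Note: huh7 hepatoma cells harbouring a luciferase neomycin HCV replicon reporter; luciferase luminescence as measure of HCV replicon replication; test concentration not given here.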 Particulars: 48 h, higher = more signal. (Replicon systems follow genome replication, usually without infectious particles.)
The target in assay [3] is Left-right determination factor 2 (Homo sapiens) (UniProt O00292). Nature of the assay: LEFTY2 binders on small-molecule microarrays, primary screen, biochemical, small-molecule microarray, 635 nm fluorescence scan (AID 1110). Particulars: LEFTY2 binding, higher = more signal.
Chain of Left-right determination factor 2 (Homo sapiens) (O00292 whole entry, looked up): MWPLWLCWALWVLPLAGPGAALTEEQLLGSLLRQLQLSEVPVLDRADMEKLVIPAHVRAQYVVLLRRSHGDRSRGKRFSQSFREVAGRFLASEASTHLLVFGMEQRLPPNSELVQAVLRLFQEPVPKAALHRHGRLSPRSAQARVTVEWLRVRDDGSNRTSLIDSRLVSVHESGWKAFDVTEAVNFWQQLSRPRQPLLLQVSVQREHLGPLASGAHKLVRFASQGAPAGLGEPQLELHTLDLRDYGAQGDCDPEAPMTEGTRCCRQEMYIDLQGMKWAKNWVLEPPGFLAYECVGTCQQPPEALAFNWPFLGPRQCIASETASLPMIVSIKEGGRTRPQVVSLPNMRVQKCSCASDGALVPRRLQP
Assay [4] has as its target Calmodulin-1 (Homo sapiens) (UniProt P0DP23). Nature of the assay: CALM1 binders on microarrays, EGTA buffer, profiling panel, biochemical, small-molecule microarray, Cy5-labelled CALM1 (AID 1111).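 Note: labelled calmodulin applied in Tris saline Tween buffer holding calcium plus EGTA and DTT.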 Particulars: Cy5-CALM1 binding fluorescence, higher = more signal.
Assay [5] shares this target. Description: calcium-bound CALM1 binders on microarrays, profiling panel, artefact control for SMM control-protein annotation, biochemical, small-molecule microarray, Cy5-labelled CALM1, plus calcium (AID 1112).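 Note: score merges spot fluorescence with signal to noise from triplicate slides.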 Particulars: Cy5-CALM1 binding fluorescence, higher = more signal.
Assay [6] is described as follows: small-molecule microarray binders of probe aWnt5a, primary screen, biochemical, biotinylated probe, 635/667 nm fluorescence (AID 1113).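 Note: score merges 667 nm fluorescence intensity with signal-to-noise per printed feature.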 Particulars: higher = more signal.
Assay [7] in a line: small-molecule microarray binders of probe aShh, primary screen, biochemical, biotinylated probe, 635/667 nm fluorescence (AID 1114).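 Note: probe is biotin-labelled aShh protein from a stem cell growth factor screen; measures binding of labelled protein to compounds printed on the slide; score merges feature fluorescence at 667 nm with signal-to-noise.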 Particulars: higher = more signal.
Assay [8] is described as follows: small-molecule microarray binders of probe aNog, primary screen, biochemical, biotinylated probe, 635/667 nm fluorescence (AID 1115).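 Note: probe is biotinylated aNog protein used at 0.15 µg/mL for 1 h at 4 C; z-score combines 667 nm fluorescence of each spot with its signal to noise.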 Particulars: higher = more signal.
Assay [9] addresses Torsin-1A-interacting protein 1 (Homo sapiens) (UniProt Q5JTV8). Nature of the assay: LAP1 binders from COS7 cell lysate, primary screen, small-molecule microarray, 635/667 nm fluorescence (AID 1116). Particulars: COS7-hLAP1 lysate binding, 635 nm fluorescence, higher = more signal.
Assay [10] deals with Alpha-bungarotoxin (Bungarus multicinctus) (UniProt P60615). Description: alpha-bungarotoxin binders on microarray, profiling panel, artefact control for SMM control protein annotation, biochemical, small-molecule microarray, Alexa647 label, 635/667 nm fluorescence (AID 1117). Particulars: alpha-BTX-A647 binding fluorescence, higher = more signal.
Chain of Alpha-bungarotoxin (Bungarus multicinctus) (P60615 whole entry, looked up): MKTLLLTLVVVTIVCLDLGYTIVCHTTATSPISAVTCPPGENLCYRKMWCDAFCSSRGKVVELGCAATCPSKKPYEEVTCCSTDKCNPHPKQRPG
A further assay addresses Albumin (Bos taurus) (UniProt P02769). Description: bovine serum albumin binders on microarray, profiling panel, artefact control for SMM control protein annotation, biochemical, small-molecule microarray, Alexa647 label, 635/667 nm fluorescence (AID 1118).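 Note: score merges 667 nm emission intensity and signal-to-noise per printed compound spot.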 Particulars: BSA-A647 binding, fluorescence 635 nm, higher = more signal.
A short description of assay [11]: small-molecule microarray binders of probe aXIP, primary screen, biochemical, NeuroSMM set, 635/667 nm fluorescence (AID 1119).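 Note: probe is the protein aXip251-270 applied at 1 µg/mL to compound-printed slides; binding of probe to printed compounds measured as 667 nm fluorescence plus signal to noise.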 Particulars: higher = more signal, called active from +8 up or from −8 down.
Assay [12] in a line: small-molecule binders of probe aNOTCH3, primary screen, biochemical, small-molecule microarray, 635/667 nm fluorescence (AID 1120).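 Note: probe is a biotin-tagged antibody raised against NOTCH3 rather than NOTCH3 protein; score merges spot fluorescence near 667 nm with spot signal to noise.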 Particulars: higher = more signal.
The nature of assay [13]: small-molecule binders of probe aNOTCH2, primary screen, biochemical, small-molecule microarray, 635/667 nm fluorescence (AID 1121).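 Note: score merges feature fluorescence read at 667 nm with its signal to noise.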 Particulars: higher = more signal.
Assay [14] has as its target Carbonic anhydrase 2 (Homo sapiens) (UniProt P00918). Description: CAII small-molecule binders, profiling panel, biochemical, small-molecule microarray, Alexa647-labelled CAII (AID 1122). Particulars: CAII-A647 binding fluorescence, higher = more signal.
Assay [15] can be described thus: COS7 lysate on small-molecule microarray, probe aHis, 635 nm (AID 1123).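 Note: z-score combines 667nm fluorescence intensity with signal-to-noise per printed compound spot.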 Particulars: COS7 cell lysate, fluorescence, higher = more signal.
Assay [16] in a line: compound binding in COS7 lysate, probe aLAP1, primary screen, cell lysate, small-molecule microarray (AID 1124).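 Note: lysate comes from COS7 cells expressing LAP1 and is applied at 0.3 µg/mL; score merges spot fluorescence near 667 nm with signal-to-noise over triplicate slides.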 Particulars: probe aLAP1, fluorescence, higher = more signal.
Another assay deals with Sam68 (KHDRBS1). Description: Sam68 small-molecule binders, primary screen, biochemical, small-molecule microarray, 635 nm fluorescence (AID 1125).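 Note: score merges 667 nm channel intensity with signal to noise over triplicate slides.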 Particulars: small-molecule microarray binding, higher = more signal.
Assay [17] deals with Chordin-like protein 2 (CHRDL2). Description: CHRDL2 small-molecule binders, primary screen, biochemical, small-molecule microarray, 635 nm fluorescence (AID 1126).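 Note: printed compound slides probed with Chrdl2 protein at 4 µg/mL for 1 h at 4 C; score merges 667 nm emission intensity with signal to noise over three replicate slides.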 Particulars: small-molecule microarray binding, fluorescence 635 nm; higher = more signal.
Assay [18] concerns the target Concanavalin-A (Canavalia ensiformis) (UniProt P02866). Description: ConA small-molecule binders, primary screen, artefact control for SMM control protein annotation, biochemical, small-molecule microarray, Alexa647 label, 635 nm (AID 1127).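 Note: z combines 667 nm emission intensity with signal-to-noise across three replicate slides.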 Particulars: ConA-A647 binding fluorescence, higher = more signal.

Chain of Torsin-1A-interacting protein 1 (Homo sapiens) (Q5JTV8 whole entry, looked up): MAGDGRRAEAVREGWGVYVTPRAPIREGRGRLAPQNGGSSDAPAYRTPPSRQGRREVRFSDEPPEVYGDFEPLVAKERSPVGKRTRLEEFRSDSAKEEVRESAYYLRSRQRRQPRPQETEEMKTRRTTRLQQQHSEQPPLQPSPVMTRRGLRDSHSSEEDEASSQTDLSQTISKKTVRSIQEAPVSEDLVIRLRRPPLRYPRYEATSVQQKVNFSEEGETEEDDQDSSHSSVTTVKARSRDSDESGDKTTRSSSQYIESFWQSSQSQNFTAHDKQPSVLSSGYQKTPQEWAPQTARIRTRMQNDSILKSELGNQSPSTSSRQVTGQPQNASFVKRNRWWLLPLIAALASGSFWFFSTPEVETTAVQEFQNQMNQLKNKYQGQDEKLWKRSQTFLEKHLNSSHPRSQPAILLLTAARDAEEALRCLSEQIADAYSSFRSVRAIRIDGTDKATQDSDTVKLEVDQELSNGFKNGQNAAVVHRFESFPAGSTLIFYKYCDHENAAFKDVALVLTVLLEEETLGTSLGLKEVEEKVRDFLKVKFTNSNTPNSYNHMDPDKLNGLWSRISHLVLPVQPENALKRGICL
Chain of Concanavalin-A (Canavalia ensiformis) (P02866 whole entry, looked up): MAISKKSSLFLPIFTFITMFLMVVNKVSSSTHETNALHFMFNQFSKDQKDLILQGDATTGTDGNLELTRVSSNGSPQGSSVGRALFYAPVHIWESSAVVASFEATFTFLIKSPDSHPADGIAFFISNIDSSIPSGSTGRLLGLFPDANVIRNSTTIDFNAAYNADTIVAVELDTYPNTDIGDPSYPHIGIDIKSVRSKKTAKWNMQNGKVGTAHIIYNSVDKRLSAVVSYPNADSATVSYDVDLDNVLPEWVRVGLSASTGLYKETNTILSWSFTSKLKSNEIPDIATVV
Chain of Albumin (Bos taurus) (P02769 whole entry, looked up): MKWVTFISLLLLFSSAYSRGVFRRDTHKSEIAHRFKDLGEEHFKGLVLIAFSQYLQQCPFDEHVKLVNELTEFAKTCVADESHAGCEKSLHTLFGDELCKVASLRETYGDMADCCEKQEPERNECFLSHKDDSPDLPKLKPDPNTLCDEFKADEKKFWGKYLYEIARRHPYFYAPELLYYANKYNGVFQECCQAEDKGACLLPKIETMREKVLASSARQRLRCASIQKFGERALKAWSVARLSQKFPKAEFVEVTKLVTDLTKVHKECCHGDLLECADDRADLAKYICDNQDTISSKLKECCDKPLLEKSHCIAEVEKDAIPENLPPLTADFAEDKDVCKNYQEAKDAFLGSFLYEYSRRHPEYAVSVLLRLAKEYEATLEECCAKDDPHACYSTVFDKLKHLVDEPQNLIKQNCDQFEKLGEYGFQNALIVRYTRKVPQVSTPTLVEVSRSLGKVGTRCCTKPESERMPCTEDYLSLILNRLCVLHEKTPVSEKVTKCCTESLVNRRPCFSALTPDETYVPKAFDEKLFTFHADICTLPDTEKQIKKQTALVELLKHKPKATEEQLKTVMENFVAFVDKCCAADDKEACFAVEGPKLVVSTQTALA

Consider `[N-]=[N+]=NCc1ccccc1C[C@]1(C(N)=O)N=C(c2ccc(OCCCO)cc2)O[C@H]1c1ccccc1N=[N+]=[N-]`, for which the composite z-score amounted to 1.4 in assay [1]; 0.308 in assay [3]; 1.18 in [4]; 0.596 in [5]; 0.193 in [6]; 0.232 in assay [7]. The composite z-score amounted to 1.08 in assay [8]; 1.71 in [9]; 1.24 in assay [10]; 0.421 in the assay with Albumin (Bos taurus); 0.327 in [12]; 0.0185 in assay [13]. In addition, the composite z-score is 0.513 in assay [14]; 1.46 in [15]; 0.312 in assay [16]; 1.23 in the assay with Sam68 (KHDRBS1); -0.652 in assay [17]; 1.09 in assay [18]. The z-score in assay [2] was -0.507. Moreover, the composite Z-score in assay [11] was -0.338 (inactive).

Consider `CO[C@H]1O[C@H](CO)[C@@H](OC(=O)Nc2ccccc2-c2ccccc2)[C@H](OC(=O)Nc2ccccc2-c2ccccc2)[C@H]1OC(=O)Nc1ccccc1-c1ccccc1`, for which the composite z-score in [1] was 1.05; in [3], 0.591; in assay [4], 1.08; in assay [5] it was -0.588; in [6], 0.0321; in assay [7], 0.431. The composite z-score in [8] was 0.225; in assay [9], 1.41; in [10], 1.73; in the assay with Albumin (Bos taurus), 0.784; in assay [12], 0.275; in assay [13], -0.0759. The composite z-score in assay [14] was 0.503; in assay [15], 1.96; in [16], -0.32; with Sam68 (KHDRBS1), 1.3; in assay [17] it was 0.0309; in assay [18], 1.15. For the same molecule, the z-score in [2] was -2.43. For the same molecule, in [11], the composite Z-score is 0.341 (inactive).

As for `COc1ccc([Si](C)(C)[C@H]2[C@H](CC(=O)N3Cc4ccccc4C[C@H]3CO)O[C@@]3(C(=O)N(Cc4cccc(I)c4)c4ccccc43)[C@@H]2C)cc1`, the composite z-score in assay [1] was 0.276; in [3], 0.947; in assay [4], -0.551; in [5], 1.49; in assay [6], -0.124; in assay [7] it was 0.0815. In addition, the composite z-score in assay [8] is -0.1; in [9], 0.225; in [10], -0.0241; in the assay with Albumin (Bos taurus), -0.481; in assay [12] it was -0.0947; in assay [13] it was -0.125. The composite z-score in [14] is 0.784; in assay [15], -0.0845; in [16], -0.361; in the assay with Sam68 (KHDRBS1) it was 0.418; in assay [17] it was 1.54; in [18], 0.891. Besides, the z-score in assay [2] is -3.8. In assay [11], the composite Z-score is 0.58 (inactive).

Turning to `Cc1ccccc1/C=C/C=O`, the composite z-score in assay [1] is -1.54; in [3], -0.615; in assay [4], -0.559; in assay [5], -0.161; in assay [6] it was -0.172; in assay [7] it was -0.154. The composite z-score in [8] is -0.41; in assay [9], -0.23; in [10], -0.465; in the assay with Albumin (Bos taurus), -0.699; in assay [12], -0.19; in assay [13], -0.171. For the same molecule, the composite z-score is -0.293 in assay [14]; -0.256 in assay [15]; -0.298 in assay [16]; -1.35 in the assay on Sam68 (KHDRBS1); -0.56 in assay [17]; -0.485 in assay [18]. This molecule registered a z-score in assay [2] of 0.19. Further, the composite Z-score in assay [11] is -0.0934 (inactive).

With `CC(c1ccccc1)C(O)C1C=CC2C(=O)N(c3ccccc3)C(=O)C2N1Nc1ccccc1F` (stereo not given), the composite z-score in [1] was 1.4; in [3], 0.0648; in assay [4], -0.32; in assay [5] it was -0.539; in assay [6], 0.0485; in assay [7] it was -0.203. In addition, the composite z-score in [8] was -0.453; in [9], 1.03; in assay [10], 0.667; with Albumin (Bos taurus), 0.687; in [12], 0.0522; in assay [13], -0.0483. In addition, the composite z-score is 0.697 in assay [14]; 2.21 in assay [15]; 0.504 in assay [16]; 1.17 in the assay with Sam68 (KHDRBS1); -0.474 in [17]; 0.77 in assay [18]. In addition, the z-score in assay [2] is -1.55. Moreover, in [11], the composite Z-score was 0.0197 (inactive).
